Source: PubChem BioAssay
The source made the active and inactive calls.

Key:
[1] = test system: PRMT1 (protein arginine N-methyltransferase 1); assay: small molecules binding arginine methyltransferase PRMT1 – biochemical, small-molecule microarray, 635 nm fluorescence, primary screen (AID 1088); details: higher = more signal;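 also: binding of Prmt1 protein to compounds spotted on small-molecule microarray slides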
[2] = growth effects on S. cerevisiae YJM789 – YJM789 clinical isolate, OD600, 24 h, basal, primary screen (AID 1089); details: higher = more signal, called active from +8 up or from −8 down;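 also: growth of clinical yeast isolate S. cerevisiae YJM 789 seeded 1000 cells per well; test concentration not given here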
[3] = S. pombe growth modifiers, basal conditions – strain 972, OD600, 24 h, no modulator, primary screen (AID 1090);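 also: basal condition with compound alone and no growth modifier present; test concentration not given here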; details: S. pombe 972 growth, higher = more signal, called active from +8 up or from −8 down
[4] = budding yeast growth modifiers under rapamycin – strain BY4716, OD600, 96 h, primary screen (AID 1091); also: test concentration not given here; details: S. cerevisiae BY4716 + rapamycin, higher = more signal, called active from +8 up or from −8 down
[5] = molecular target: Torsin-1A-interacting protein 2 (Homo sapiens) (UniProt Q8NFQ8); assay: small molecules binding lysate-expressed LULL1 – cell lysate, human LULL1 lysate, 635/667 nm fluorescence, primary screen (AID 1092); details: small-molecule microarray, hLULL1 lysate binding, 635 nm fluorescence; higher = more signal;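 also: probe is lysate of COS7 cells overexpressing human LULL1; score merges per-feature 667 nm fluorescence with signal-to-noise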
[6] = optical density change of DRC41 E. coli – strain DRC41, OD650, 24 h, E. coli filamentation project, primary screen (AID 1093);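 also: MC1000 strain lacking acrAB efflux and sulA so SOS filamentation is blocked; test concentration not given here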; details: E. coli DRC41 growth, higher = more signal, called active from +8 up or from −8 down
[7] = probe aLefty2 binding to arrayed compounds – biochemical, biotinylated probe, 635/667 nm fluorescence, primary screen (AID 1094); details: small-molecule microarray, higher = more signal;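 also: score merges spot fluorescence near 667 nm with spot signal-to-noise ratio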
[8] = test system: Noggin (protein binding on small-molecule microarray); assay: small molecules binding Noggin protein – biochemical, 635/667 nm fluorescence, primary screen (AID 1095); details: 635 nm fluorescence, higher = more signal;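 also: score merges 667 nm feature fluorescence with signal to noise over triplicate slides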
[9] = molecular target: Neurogenic locus notch homolog protein 3 (Homo sapiens) (UniProt Q9UM47); assay: small molecules binding NOTCH3 protein – biochemical, 635/667 nm fluorescence, primary screen (AID 1096); details: small-molecule microarray, 635 nm fluorescence, higher = more signal
[10] = probe aEGFR binding to arrayed compounds – biochemical, biotinylated probe, 635/667 nm fluorescence, primary screen (AID 1097); details: small-molecule microarray, higher = more signal;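 also: probe is a biotinylated anti-EGFR antibody binding compounds printed on slides; score combines fluorescence near 667 nm and signal to noise of each spot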

Torsin-1A-interacting protein 2 (Homo sapiens), sequence (Q8NFQ8 whole entry, looked up): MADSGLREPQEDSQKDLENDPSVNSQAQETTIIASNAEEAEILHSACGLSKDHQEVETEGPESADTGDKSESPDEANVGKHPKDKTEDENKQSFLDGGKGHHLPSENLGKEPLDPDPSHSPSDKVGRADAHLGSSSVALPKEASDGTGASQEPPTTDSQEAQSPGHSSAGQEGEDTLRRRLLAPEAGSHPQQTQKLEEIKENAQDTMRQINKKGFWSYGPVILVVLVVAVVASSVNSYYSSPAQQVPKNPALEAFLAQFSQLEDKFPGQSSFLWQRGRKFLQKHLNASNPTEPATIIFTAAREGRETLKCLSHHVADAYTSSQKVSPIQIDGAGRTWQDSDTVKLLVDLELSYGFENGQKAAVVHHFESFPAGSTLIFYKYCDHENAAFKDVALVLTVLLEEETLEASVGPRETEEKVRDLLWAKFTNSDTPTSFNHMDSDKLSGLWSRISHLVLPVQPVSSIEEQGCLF
Neurogenic locus notch homolog protein 3 (Homo sapiens), sequence (Q9UM47 whole entry, looked up): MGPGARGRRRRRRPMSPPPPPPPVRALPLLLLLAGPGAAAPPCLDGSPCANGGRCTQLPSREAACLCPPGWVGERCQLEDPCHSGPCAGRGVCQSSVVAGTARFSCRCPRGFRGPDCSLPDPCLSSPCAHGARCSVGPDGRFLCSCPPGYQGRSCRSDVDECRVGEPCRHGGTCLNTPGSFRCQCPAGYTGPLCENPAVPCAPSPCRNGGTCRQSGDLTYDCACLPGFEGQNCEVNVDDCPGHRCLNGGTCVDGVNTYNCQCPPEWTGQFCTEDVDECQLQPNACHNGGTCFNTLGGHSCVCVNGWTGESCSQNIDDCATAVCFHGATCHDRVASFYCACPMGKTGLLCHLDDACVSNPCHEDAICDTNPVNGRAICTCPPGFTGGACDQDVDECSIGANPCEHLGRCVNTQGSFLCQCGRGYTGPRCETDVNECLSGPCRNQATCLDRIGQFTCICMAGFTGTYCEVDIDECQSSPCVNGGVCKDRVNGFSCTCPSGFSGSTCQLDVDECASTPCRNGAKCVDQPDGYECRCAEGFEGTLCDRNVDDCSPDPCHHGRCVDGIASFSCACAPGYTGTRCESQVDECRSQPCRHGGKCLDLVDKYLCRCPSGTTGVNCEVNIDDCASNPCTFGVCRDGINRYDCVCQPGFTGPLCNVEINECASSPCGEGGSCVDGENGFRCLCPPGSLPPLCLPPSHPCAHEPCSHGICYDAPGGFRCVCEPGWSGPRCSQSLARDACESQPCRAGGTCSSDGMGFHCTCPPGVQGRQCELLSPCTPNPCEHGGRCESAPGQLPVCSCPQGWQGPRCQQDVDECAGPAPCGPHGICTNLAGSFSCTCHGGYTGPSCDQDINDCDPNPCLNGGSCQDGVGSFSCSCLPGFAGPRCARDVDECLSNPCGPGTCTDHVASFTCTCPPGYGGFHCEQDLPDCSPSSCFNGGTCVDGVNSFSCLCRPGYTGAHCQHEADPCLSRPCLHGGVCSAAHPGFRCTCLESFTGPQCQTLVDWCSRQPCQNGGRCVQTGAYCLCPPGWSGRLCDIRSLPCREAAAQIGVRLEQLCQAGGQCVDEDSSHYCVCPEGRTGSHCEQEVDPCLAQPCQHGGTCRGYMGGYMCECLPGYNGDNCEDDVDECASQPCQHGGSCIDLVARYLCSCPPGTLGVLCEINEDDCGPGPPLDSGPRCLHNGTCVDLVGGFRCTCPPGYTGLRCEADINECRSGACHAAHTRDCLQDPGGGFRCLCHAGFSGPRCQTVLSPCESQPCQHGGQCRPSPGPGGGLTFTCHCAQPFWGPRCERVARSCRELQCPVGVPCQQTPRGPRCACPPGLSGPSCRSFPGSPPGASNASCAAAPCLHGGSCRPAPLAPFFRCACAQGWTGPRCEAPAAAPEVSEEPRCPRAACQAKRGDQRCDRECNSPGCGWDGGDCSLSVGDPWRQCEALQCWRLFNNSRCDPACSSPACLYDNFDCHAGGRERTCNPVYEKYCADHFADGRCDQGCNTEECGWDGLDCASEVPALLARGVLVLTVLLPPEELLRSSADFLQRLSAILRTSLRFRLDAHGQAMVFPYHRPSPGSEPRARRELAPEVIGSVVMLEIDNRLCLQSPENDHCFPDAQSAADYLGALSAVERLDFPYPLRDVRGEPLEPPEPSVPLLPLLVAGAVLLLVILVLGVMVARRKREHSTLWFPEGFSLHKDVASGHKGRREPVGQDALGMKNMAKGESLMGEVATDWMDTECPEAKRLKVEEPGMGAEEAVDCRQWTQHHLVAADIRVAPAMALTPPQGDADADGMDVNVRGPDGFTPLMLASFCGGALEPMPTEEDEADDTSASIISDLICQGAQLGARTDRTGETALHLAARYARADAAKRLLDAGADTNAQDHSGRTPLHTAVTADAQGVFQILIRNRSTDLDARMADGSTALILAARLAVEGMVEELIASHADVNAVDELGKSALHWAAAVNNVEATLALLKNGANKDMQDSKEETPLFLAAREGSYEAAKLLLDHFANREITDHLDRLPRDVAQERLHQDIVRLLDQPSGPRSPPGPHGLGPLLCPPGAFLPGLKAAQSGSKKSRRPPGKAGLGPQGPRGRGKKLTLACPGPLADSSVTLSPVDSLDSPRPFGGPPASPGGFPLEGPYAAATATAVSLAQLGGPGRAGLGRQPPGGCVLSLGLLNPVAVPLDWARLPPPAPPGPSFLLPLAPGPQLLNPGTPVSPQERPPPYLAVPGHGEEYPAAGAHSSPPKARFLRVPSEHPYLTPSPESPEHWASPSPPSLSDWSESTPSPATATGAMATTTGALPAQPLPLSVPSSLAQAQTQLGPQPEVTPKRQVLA

Row | Compound | composite z-score [1] | z-score [2] | z-score [3] | z-score [4] | composite z-score [5] | z-score [6] | composite z-score [7] | composite z-score [8] | composite z-score [9] | composite z-score [10]
1 | COc1ccc([Si](C)(C)[C@@H]2[C@@H](CCO)O[C@]3(C(=O)N(Cc4ccccc4)c4ccc(NC(=O)[C@H](C)O)cc43)[C@H]2C)cc1 | 1.54 | 2.85 (inactive) | 0.386 (inactive) | 7.41 (inactive) | 2 | 0.655 (inactive) | -0.0766 | 1.25 | 1.05 | -0.067
2 | COc1cc2c(cc1O)C(c1cccs1)N(Cc1cc3c(cc1Br)OCO3)CC2 (stereo not given) | 1.53 | -0.592 (inactive) | -4.96 (inactive) | -0.859 (inactive) | 3.45 | -1.45 (inactive) | 0.183 | 0.289 | 1.07 | 0.0778
3 | C=C[C@@H](OC)[C@H](OC(=O)Nc1ccc(OC)cc1)c1ccc(O)c(F)c1 | 0.882 | -1.48 (inactive) | -4.59 (inactive) | 0.144 (inactive) | 1.16 | 1.19 (inactive) | -0.183 | 0.638 | 0.0981 | -0.199
4 | CC(=O)N1CC2(CC2)CC1c1ccccc1 (stereo not given) | 0.594 | -0.999 (inactive) | 0.661 (inactive) | 0.218 (inactive) | 1.19 | 0.0425 (inactive) | 0.0423 | 0.423 | 0.251 | 0.0986
5 | Cn1cccc1C(O)C1C=CC2C(=O)N(c3ccccc3)C(=O)C2N1Nc1ccccc1 (stereo not given) | 1.56 | 0.537 (inactive) | 0.445 (inactive) | 0.566 (inactive) | 3.37 | -0.598 (inactive) | 0.27 | 0.781 | 1.02 | 0.0651
6 | CCCCC(CC)C(O)C1C=CC2C(=O)N(c3ccccc3)C(=O)C2N1Nc1ccc(C#N)cc1 (stereo not given) | 1.54 | 0.491 (inactive) | 0.221 (inactive) | 1.85 (inactive) | 3.14 | 0.0307 (inactive) | 0.555 | 0.208 | 1.04 | 0.338
7 | CC1=C2[C@@H](CCc3ccccc3)OB(O)C[C@@H]2[C@@H]2C(=O)N(C)C(=O)[C@@H]2C1 | 0.618 | -0.229 (inactive) | -1.2 (inactive) | -1.24 (inactive) | 0.299 | -0.253 (inactive) | -0.197 | 0.446 | 0.279 | -0.0238
8 | COc1cccc(C)c1NC(=O)O[C@H]1[C@H](OC(=O)Nc2ccc3c(c2)OCO3)[C@@H](OC(=O)Nc2ccc3c(c2)OCO3)[C@@H](OC)O[C@@H]1CO | 1.54 | 1.94 (inactive) | 2.2 (inactive) | 8.01 (active) | 3.58 | 1.23 (inactive) | 0.218 | 1.4 | 1.04 | -0.0031
9 | O=C1N(Cc2ccccc2)c2ccccc2C[C@]12N=C(c1ccc(OCCCO)cc1)O[C@@H]2c1ccccc1 | 1.21 | 1.1 (inactive) | 0.6 (inactive) | 5.61 (inactive) | 2.42 | 0.316 (inactive) | 0.102 | 0.885 | 1.03 | -0.0549
10 | CC(C)C[C@@H]1NC(=O)[C@@H]2C[C@H](C(=O)NCCCCCCN)[C@H](c3cccc(OCCO)c3)N2C1=O | 1.53 | -0.148 (inactive) | -0.114 (inactive) | -0.502 (inactive) | 2.98 | 1.03 (inactive) | 0.235 | 0.993 | 1.12 | 0.0499
11 | COC(=O)[C@@H]1N=C(c2ccc(OCCCO)cc2)O[C@@H]1C | 1.28 | 0.464 (inactive) | -0.0679 (inactive) | -0.184 (inactive) | -0.0276 | 0.98 (inactive) | 0.0539 | 0.0641 | 0.0599 | -0.0465
12 | C=CCC(OC(C)=O)[C@@H]1[C@@H](N(Cc2cc3ccccc3o2)C(=O)Cc2ccc(F)cc2)c2cc(OCCCO)ccc2N1C(=O)Cc1ccc2ccccc2c1 (stereo not given in full) | -0.241 | -0.689 (inactive) | -0.761 (inactive) | -0.36 (inactive) | 0.426 | -1.16 (inactive) | -0.0736 | 0.129 | -0.413 | -0.185
13 | COCCOC(=O)N1C(=O)[C@@]2(c3ccccc31)[C@H](c1ccc(O)cc1)N1[C@H](c3ccccc3)[C@H](c3ccccc3)OC(=O)[C@H]1[C@@H]2C(=O)N1CCN(c2ncccn2)CC1 | 1.55 | 0.42 (inactive) | 1.17 (inactive) | 1.84 (inactive) | 2.78 | 1.05 (inactive) | 0.0669 | 1.13 | 0.855 | 0.0334
14 | CCOC(=O)C1=CC[C@@H](c2ccccc2F)N(S(=O)(=O)c2ccc(C)cc2)[C@H]1c1ccccc1 | 1.12 | -0.0047 (inactive) | 1.29 (inactive) | 0.151 (inactive) | 2.72 | -0.818 (inactive) | -0.0551 | 0.63 | 0.812 | -0.101
15 | C=CC[C@]1(C(=O)N2CCOCC2)COC(c2ccc(OCCCO)cc2)=N1 | 1.55 | -0.544 (inactive) | -0.243 (inactive) | -1.28 (inactive) | 4.02 | 0.0927 (inactive) | 0.0386 | 0.78 | 1.09 | -0.0828
16 | COCCCNC(=O)[C@@H]1c2ccccc2C(=O)N(C(C)C)[C@H]1c1ccc(CO)cc1 | -0.325 | 0.602 (inactive) | 0.439 (inactive) | 0.395 (inactive) | -0.719 | -0.214 (inactive) | 0.0321 | 0.523 | -0.406 | -0.02
17 | CC#CCO[Si](C#Cc1ccccc1)(C(C)C)C(C)C | -0.877 | -1.72 (inactive) | -19.5 (active) | -1.86 (inactive) | -0.669 | -0.304 (inactive) | -0.135 | 0.709 | 0.231 | -0.203
18 | [N-]=[N+]=NCc1ccccc1[C@@H]1OC(c2ccc(OCCCO)cc2)=N[C@]1(CCS(=O)(=O)c1ccccc1)C(=O)O | 0.627 | 0.302 (inactive) | 0.76 (inactive) | 0.248 (inactive) | 3.31 | 0.177 (inactive) | 0.17 | -0.823 | 0.123 | -0.0535
19 | CC1=C2[C@@H](CCc3ccccc3)OB(O)C[C@@H]2[C@@H]2C(=O)N(Cc3ccccc3)C(=O)[C@@H]2C1 | 0.433 | -0.763 (inactive) | -2.47 (inactive) | -0.993 (inactive) | 1.24 | -0.116 (inactive) | -0.116 | 0.694 | 0.57 | -0.0381
20 | O=C(c1ccccc1)N1C(=O)[C@]2(Cc3ccccc31)N=C(c1ccc(OCCCO)cc1)O[C@@H]2c1ccccc1 | 1.54 | 0.525 (inactive) | 0.171 (inactive) | 3.7 (inactive) | 3.25 | 0.0249 (inactive) | -0.0059 | 1.12 | 1.07 | -0.157
21 | C=C(/C(=C/C[C@H](OC(C)=O)c1ccc(CO)o1)c1cnc2ccccc2c1)C(C)C | 1.54 | -0.816 (inactive) | -1.13 (inactive) | 0.171 (inactive) | 2.64 | 0.243 (inactive) | -0.044 | 1.6 | 1.02 | -0.0172
22 | Cc1ccc(S[C@]2(C(=O)NCC(F)(F)F)CC(=O)N(Cc3cc(C(F)(F)F)cc(C(F)(F)F)c3)[C@@H]2c2ccc(CO)cc2I)cc1 | -0.0631 | -2.58 (inactive) | -2.58 (inactive) | -0.857 (inactive) | -0.0923 | -0.3 (inactive) | -0.054 | -0.716 | -1.32 | -0.556
23 | CCCCNC(=O)c1ccc(C#CC(C)(C)C)c(OC(C)=O)c1 | 1.45 | 0.0582 (inactive) | -5.49 (inactive) | -1 (inactive) | 0.503 | 1.05 (inactive) | -0.159 | 0.0904 | 1.1 | -0.127
24 | O=C1C[C@]2(c3ccc([N+](=O)[O-])cc3)C(=O)N(C3CC3)c3cc(CO)ccc3[C@H]2N1CC12CC3CC(CC(C3)C1)C2 | 0.739 | -0.263 (inactive) | 0.436 (inactive) | -0.574 (inactive) | 1.87 | -1.29 (inactive) | -0.171 | -1.02 | -0.466 | -0.228
25 | CCCCN1CC=CC23O[C@@H]4/C=C\CCC(C)OC(=O)C4[C@H]2C(=O)N(CCCO)[C@@H]3C1=O (stereo not given in full) | -0.298 | 0.757 (inactive) | 0.772 (inactive) | 0.528 (inactive) | 0.879 | 0.755 (inactive) | -0.186 | -0.908 | -0.166 | -0.217
26 | CC[C@@H]1O[Si](C(C)C)(C(C)C)c2c1cc(-c1cc(C)c(OC)c(C)c1)nc2-c1ccc(Oc2ccccc2)cc1 | -0.0555 | 0.0662 (inactive) | 0.131 (inactive) | -0.798 (inactive) | -0.346 | -0.333 (inactive) | -0.123 | 0.0174 | 0.0178 | -0.162
27 | Cc1ccc(F)cc1S(=O)(=O)N[C@@H]1CCN(Cc2ccc(Br)cc2)C1 | -0.268 | -1.47 (inactive) | -17.4 (active) | -1.73 (inactive) | -1.04 | -1.12 (inactive) | -0.161 | 1.21 | 0.895 | -0.0455
28 | [N-]=[N+]=Nc1ccccc1C[C@]1(C(=O)NCC(O)CO)COC(c2ccc(OCCCO)cc2)=N1 (stereo not given in full) | 0.149 | 0.887 (inactive) | -0.13 (inactive) | 0.69 (inactive) | 3.11 | 1.05 (inactive) | 0.23 | -0.906 | -1.26 | 0.58
29 | COC(=O)[C@@]1(Cc2ccc(F)cc2)[C@H]2c3cc(C(=O)N4CCCC4)n(CCc4c[nH]c5ccccc45)c3C[C@H]2CN1C(=O)c1ccccc1 | 1.38 | 0.519 (inactive) | 1.68 (inactive) | 7.25 (inactive) | 3.42 | -1.3 (inactive) | 0.323 | 0.462 | 1.01 | 0.0688
30 | O[C@@H](Cc1ccccc1)[C@@H](/C=C/C1CC1)N(CC#Cc1ccccc1)Cc1ccccc1Br | -0.0917 | 0.298 (inactive) | 0.398 (inactive) | 1.43 (inactive) | 0.461 | 0.247 (inactive) | 0.0166 | -1.33 | -0.817 | -0.339
